From PubChem BioAssay
UbGFP stabilizer: Ubiquitin-GFP Assay. Potency, µM (top dose mostly 45.9 µM), most hits filed as activators. 67,000 tested, under 10 active. Ubiquitin-GFP reporter cells, proteasome inhibition, GFP fluorescence; response scale: untreated = 0%, 10 µM MG-132 = 100%. AID 526, 2006; active means well fitted activation curve with a large enough effect, not every such curve was filed as active; inconclusive means small, poorly fitted or top-dose-only effect, or another doubt; inactive means no such curve, though single readings can be large or run the other way
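Proteasome block read as GFP accumulation: ubiquitin(G76V)-GFP U2OS cells exposed to compound (2.9 nM–46 uM) for 4 hr at 37 C. Normalization used untreated cells as 0% and 10 uM MG-132 as 100%; concentration-response curves fitted.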
Luciferase inh: qHTS Assay for Inhibitors of Firefly Luciferase; AID 411, 2009; 2.2% of 72,000 active; purified firefly luciferase, luminescence, 8 min; Potency, µM (top dose mostly 57.1 µM), most hits filed as inhibitors; Luciferin 4-monooxygenase (Photinus pyralis), P08659; further: nearly all actives have a fitted effect of over 40% in size
Target sequence (P08659 whole entry, looked up): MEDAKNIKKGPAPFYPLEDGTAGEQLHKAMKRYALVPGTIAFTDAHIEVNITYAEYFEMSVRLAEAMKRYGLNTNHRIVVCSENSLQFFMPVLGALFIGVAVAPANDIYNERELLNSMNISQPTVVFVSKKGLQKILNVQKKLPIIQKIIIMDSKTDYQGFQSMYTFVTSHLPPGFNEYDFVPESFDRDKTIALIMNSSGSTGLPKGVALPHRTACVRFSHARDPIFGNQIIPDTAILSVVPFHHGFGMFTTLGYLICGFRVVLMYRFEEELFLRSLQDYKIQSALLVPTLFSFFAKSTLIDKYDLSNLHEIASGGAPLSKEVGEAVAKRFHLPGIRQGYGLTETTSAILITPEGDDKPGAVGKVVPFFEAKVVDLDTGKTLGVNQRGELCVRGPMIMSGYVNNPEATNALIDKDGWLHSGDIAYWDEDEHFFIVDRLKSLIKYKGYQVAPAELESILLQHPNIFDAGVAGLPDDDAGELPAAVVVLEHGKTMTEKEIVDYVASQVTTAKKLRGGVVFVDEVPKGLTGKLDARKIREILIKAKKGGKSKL
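Compounds were tested as concentration series (qHTS) against purified P. pyralis luciferase with luciferin and 10 uM ATP in 50 mM imidazole pH 7.2, 50 mM KCl, 7 mM MgCl2, 0.01% Tween 20, 0.05% BSA. Luminescence was read after 8 min at ambient temperature.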
GFP derepression: qHTS Assay for Epigenetic Modulators; mouse C127i GFP locus derepression, cytometry, 30 h; Potency, µM (highest dose often 46.1 µM); 0.09% of 68,000 active; AID 597, 2007
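Read-out is the number of GFP-positive cells, scored as fluorescent objects 20 to 120 um wide, reflecting derepression of a silenced CMV-GFP reporter in murine C127i cells after 30 h compound exposure at 37 C.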
Bst PK mod: Pyruvate Kinase; 1.2% of 51,000 active; purified pyruvate kinase, luminescence ATP production; ribose 5-phosphate activator present at AC10; Potency, µM; in the data active means potency below about 11 µM; inconclusive means mostly about 12 µM to 25 µM;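 the screen sought inhibitors and activators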
HBB splice mod: qHTS Assay for Modulators of Hemoglobin Beta Chain Splicing; HBB splicing reporter cell assay, activation; EGFP reporter with mutant IVS2-654 intron; response scale: normalised to 500 nM splice-correcting PNA; Potency, µM (highest dose often 46.1 µM), actives largely listed as activators; 0.06% of 65,000 active
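Compounds were applied for 2 days to HeLa EGFP-654 cells, 500/well in Optimem with 2% FCS. The reporter's EGFP is disrupted by mis-splicing of beta-globin intron IVS2-654. Readout: summed well GFP fluorescence from 488 nm laser scanning; reference was 500 nM antisense […] 654 PNA.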
Large screens that a line does not name were inactive. An excerpt weighted towards active compounds, which were near 2.6% of everything screened. Unless noted, the call rests on the fitted dose curve; in most records, active means well fitted curve in the direction sought with a large enough effect; inconclusive means small, poorly fitted or top-dose-only effect, or another doubt; inactive means no such curve, though single readings can be large; an effect the other way counts as inactive or inconclusive.

CC(NC(=O)C1CCN(c2nnc(-n3cccc3)s2)CC1)C12CC3CC(CC(C3)C1)C2 (centres undefined)	Bst PK mod 8.2
Cc1cc(=O)n2[nH]c(-c3ccccc3Cl)cc2n1	Luciferase inh 16µM (no result: UbGFP stabilizer, Bst PK mod)
c1ccc2c(N3CCCC3)nc(-c3ccncc3)nc2c1	none (no result: UbGFP stabilizer)
COc1ccc(C(=O)/C=C/Nc2cc(C)on2)c(OC)c1	Luciferase inh 3.2µM, Bst PK mod 3.8
COc1ccc([C@@H](C)c2cc3c(cc2O)OCO3)cc1	none (no result: Bst PK mod)
c1c2c(cc3sc(N4CCOCC4)nc13)OCO2	Luciferase inh 16µM
Cc1ccc2nc(N3CCN(C)CC3)c(C#N)cc2c1	none (no result: HBB splice mod)
Cc1cc(C(=O)COc2cccc(-n3cnnn3)c2)c(C)n1-c1ccccc1	Luciferase inh 13µM (no result: Bst PK mod)
O=C(O)CNC(=O)[C@H]1NC(C(F)(F)F)(C(F)(F)F)OC1(C(F)(F)F)C(F)(F)F	none (no result: Bst PK mod)
CCC(=O)Nc1ccc(NC(=O)c2cccc(OC)c2)nc1	Luciferase inh 13µM (no result: Bst PK mod)
CCN1CCN(C(=O)c2cc3c(=O)n4ccccc4nc3n2Cc2ccccc2)CC1	Luciferase inh 7.9µM, Bst PK mod inconclusive
C=CCNc1nc(N)c(C(=O)Nc2cc(C)on2)s1	Luciferase inh 20µM (no result: Bst PK mod)
CCCCN(C(=O)NC(=O)Nc1nc2ccc(OC)cc2s1)S(C)(=O)=O	Luciferase inh 20µM
CC(=O)OCC1OC(C#Cc2ccc(C)cc2C)C=CC1OC(C)=O (centres undefined)	none (no result: UbGFP stabilizer, Luciferase inh, GFP derepression, Bst PK mod)
O[C@@H](c1cc(-c2ccc(Cl)cc2)nc2ccccc12)[C@@H]1CCCCN1	none (no result: Bst PK mod)
c1ccc(N2CCN(c3nc4cc5c(cc4s3)OCO5)CC2)cc1	Luciferase inh inconclusive (no result: Bst PK mod)
O=C(Nc1ccc2oc(-c3ccccc3)nc2c1)c1cccnc1	none (no result: Bst PK mod, HBB splice mod)
CCN1CCN(Cc2ccc(NC(=O)Nc3ccc(OC)cc3)cc2)CC1	none (no result: GFP derepression, Bst PK mod)
CN(C)c1ncc2nc(-c3cccs3)c(=O)n(CCc3ccccc3)c2n1	HBB splice mod inconclusive (no result: Bst PK mod)
Clc1ccc2oc(-c3ccccn3)nc2c1	Luciferase inh 16µM, Bst PK mod inconclusive (no result: HBB splice mod)
O=c1c2ccccc2sn1-c1cc(S(=O)(=O)N2CCOCC2)ccc1N1CCOCC1	Luciferase inh 13µM
COc1cccc(C(=O)Nc2ccc(C)cc2)c1	Luciferase inh 10µM, Bst PK mod inconclusive
NCS(=O)(=O)O	none (no result: Bst PK mod)
c1c2c(cc3sc(N4CCCCC4)nc13)OCO2	Luciferase inh 6.3µM, Bst PK mod 6.2
Cc1cc(NC(=O)c2ccccc2)ncc1NC(=O)c1ccco1	Luciferase inh 25µM (no result: HBB splice mod)
O=C(Nc1nccs1)c1ccc(COc2ccc(F)cc2)o1	none
O=C(CSc1nc2ccccc2o1)Nc1nc2c(s1)CCCC2	Luciferase inh 10µM
COc1cccc(-c2nnc(Nc3nc4c(F)cccc4s3)o2)c1	Luciferase inh 13µM
O=C(Nc1ccc(NC(=O)C2CC2)nc1)c1ccncc1	none (no result: HBB splice mod)
O=C(CSc1nc2ccccc2[nH]1)Nc1ccc2c(c1)OCCO2	Luciferase inh 25µM (no result: Bst PK mod)
c1cncc(Nc2nc(-c3cccnc3)cs2)c1	none (no result: Bst PK mod)
COc1ccc2nc(Nc3nc(C)c(C(C)=O)s3)sc2c1	Luciferase inh 16µM, GFP derepression inconclusive (no result: Bst PK mod)
CCN(CC)c1ccc(/C=N/NC(=O)c2ccc(O)cc2)cc1	none (no result: UbGFP stabilizer, Luciferase inh, GFP derepression, Bst PK mod)
COc1ccc2oc(=O)c(C(=O)N3CCN(C45CC6CC(CC(C6)C4)C5)CC3)cc2c1	none
COc1ccc(OC(=O)c2ccncc2)cc1	none
CCOC(=O)C1=C(C)NC(C)=C(C(=O)OC)[C@H]1c1cccc(Cl)c1Cl	none (no result: Bst PK mod)
CC(=O)OC[C@@H]1O[C@H](CCO/N=C(\C)CCC(=O)OC[C@@H]2O[C@H](C#Cc3ccccc3)C=C[C@@H]2Oc2ccc(C)cc2)C=C[C@@H]1OC(C)=O	none (no result: UbGFP stabilizer, GFP derepression, Bst PK mod)
O=C(CSc1nc2ccccc2o1)Nc1nc2ccccc2s1	none (no result: HBB splice mod)
COc1ccc2[nH]cc(CCNc3ncncc3-c3ccc(C(=O)N(C)C)cc3)c2c1	none (no result: Bst PK mod)
O=C(Oc1cccc(-n2cnnn2)c1)c1sc2ccccc2c1Cl	none (no result: HBB splice mod)
O=C(Nc1ccc(N2CCOCC2)cc1)c1cnsn1	Luciferase inh 4µM, Bst PK mod 7.1
CCOC(=O)c1cnc(SCc2ccccc2)nc1N	Luciferase inh 16µM (no result: Bst PK mod)
Cc1n[nH]c(C)c1N1C(=O)c2cccc3c(N4CCCCCC4)ccc(c23)C1=O	HBB splice mod 16µM (no result: Bst PK mod)
O=C(Nc1cccnc1)c1ccc(Oc2ccccc2)cc1	Luciferase inh 13µM
CCSc1ccccc1C(=O)Nc1cccnc1	none
COc1cc2ccccc2cc1C(=O)Nc1cccnc1	Luciferase inh 16µM
Nc1ccc2oc(-c3ccccn3)nc2c1	Luciferase inh 20µM (no result: Bst PK mod)
